Test systems include NCI-H23 lung; NCI-H226 lung; HOP-62 NSCLC; NCI-H460 lung; HOP-92 NSCLC; NCI-H522 lung; A549/ATCC NSCLC; 786-0 renal; COLO 205 colon; DU-145 prostate; K-562 leukemia; MALME-3M melanoma; MDA-MB-231 breast; RXF 393 renal; SF-268 CNS; SF-295 CNS; SF-539 CNS; UACC-257 melanoma; M14 melanoma.
Assay in all cases: NCI-60 one-dose screen, 48 h (100 = growth as untreated, 0 = no growth, -100 = all killed)
Common to all, as to details: 10 µM unless noted

About 83,000 compounds went through this panel and 20% of them were active in at least one assay; those are over-represented in the sample as a whole.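 Activity criterion: percent growth below 10, measured after cells in 96-well plates were exposed to a single compound concentration for 48 hours.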 A number with no mark means an inactive call. The source made the active and inactive calls.

For `CCOc1ccc(C2N(c3cc(OC)c(OC)c(OC)c3)C(=O)C2(F)F)cc1` (stereo not drawn), the growth in the assay on NCI-H23 lung was 33.6%; in the assay on NCI-H226 lung, 71%; with HOP-62 NSCLC, 40.8%; in the assay with NCI-H460 lung, 12.7%; with HOP-92 NSCLC, 55.6%; with NCI-H522 lung, 19.3%. The growth in the assay on A549/ATCC NSCLC is 33.6%; in the assay on 786-0 renal it was 64.7%; in the assay on COLO 205 colon, 10.8%; in the assay with DU-145 prostate it was 30.1%; in the assay with K-562 leukemia, 8.49% (active); with MALME-3M melanoma it was 63.1%. The growth with MDA-MB-231 breast was 46.1%; with RXF 393 renal, 54.2%; in the assay with SF-268 CNS, 52.4%; with SF-295 CNS, 56.3%; in the assay on SF-539 CNS, 10.8%; in the assay with UACC-257 melanoma it was 58.7%. Moreover, the growth with M14 melanoma was 27.5%.
In the case of `CCCCCCCc1n(Cc2ccc3ccccc3c2)c2ccccc2[n+]1Cc1ccc2ccccc2c1`, the growth is -76.9% (active) with NCI-H23 lung; -70.8% (active) in the assay on NCI-H226 lung; -70.6% (active) in the assay on HOP-62 NSCLC; -73% (active) in the assay with NCI-H460 lung; -84.4% (active) in the assay with HOP-92 NSCLC; -81.1% (active) with NCI-H522 lung. Further, the growth with A549/ATCC NSCLC is -77.5% (active); in the assay on 786-0 renal, -65.1% (active); in the assay with COLO 205 colon it was -75.8% (active); with DU-145 prostate, -94.7% (active); with K-562 leukemia, -67.3% (active); with MALME-3M melanoma it was -67.2% (active). Also, the growth in the assay with MDA-MB-231 breast was -81.2% (active); in the assay on RXF 393 renal, -72.1% (active); in the assay on SF-268 CNS, -74.9% (active); in the assay on SF-295 CNS, -92% (active); in the assay on SF-539 CNS, -88.9% (active); with UACC-257 melanoma, -76.5% (active). Further, in the assay on M14 melanoma, the growth was -72% (active).
As for `C#C[C@@]1(O)[C@@H](CO)O[C@@H](n2cc(Br)c3c(N)ncnc32)[C@@H]1O`, the growth with NCI-H23 lung was 2.83% (active); in the assay with NCI-H226 lung it was 21.2%; in the assay on HOP-62 NSCLC, -5.18% (active); with NCI-H460 lung, -36% (active); in the assay on HOP-92 NSCLC, -27.2% (active); with NCI-H522 lung it was -30.7% (active). Besides, the growth with A549/ATCC NSCLC is -51.8% (active); with 786-0 renal, -48.5% (active); in the assay with COLO 205 colon, -36.8% (active); in the assay with DU-145 prostate it was 5% (active); with K-562 leukemia, 5.03% (active); with MALME-3M melanoma, 5.66% (active). Besides, the growth is 2.76% (active) in the assay with MDA-MB-231 breast; -30.9% (active) with RXF 393 renal; 13.9% in the assay on SF-268 CNS; 2.42% (active) in the assay on SF-295 CNS; -60.8% (active) in the assay with SF-539 CNS; 57.5% with UACC-257 melanoma. Besides, the growth in the assay with M14 melanoma is 0.212% (active).
For the molecule `COc1cc(-c2csc(NC(=O)Nc3ccc(C(F)(F)F)cc3)n2)cc(OC)c1OC`, the growth was 2.62% (active) in the assay with NCI-H23 lung; 0.0527% (active) in the assay with NCI-H226 lung; 9.05% (active) with HOP-62 NSCLC; 4.98% (active) with NCI-H460 lung; -24.5% (active) in the assay on HOP-92 NSCLC; -25% (active) in the assay on NCI-H522 lung. The growth with A549/ATCC NSCLC is 5.16% (active); in the assay with 786-0 renal, -10% (active); in the assay with COLO 205 colon, -44.4% (active); in the assay with DU-145 prostate, 20.8%; with K-562 leukemia it was 7.21% (active); in the assay with MALME-3M melanoma, -12.1% (active). Further, the growth in the assay with MDA-MB-231 breast is -14.3% (active); with RXF 393 renal, -4.21% (active); in the assay on SF-268 CNS, 29.1%; in the assay on SF-295 CNS it was -12.4% (active); in the assay with SF-539 CNS, 16%; in the assay with UACC-257 melanoma, -18.1% (active). Further, the growth with M14 melanoma is 5.54% (active).
Consider `COc1cccc2c1-c1ccccc1C2=O`, for which the growth with NCI-H23 lung was 43.1%; in the assay on NCI-H226 lung it was 84.1%; in the assay with HOP-62 NSCLC, 37.4%; in the assay with NCI-H460 lung it was 7.57% (active); in the assay with HOP-92 NSCLC, 74%; in the assay on NCI-H522 lung, -13.7% (active). For the same molecule, the growth is 23.3% in the assay with A549/ATCC NSCLC; 23.9% in the assay on 786-0 renal; 11.6% in the assay on COLO 205 colon; 17.7% with DU-145 prostate; 8.78% (active) with K-562 leukemia; 59.7% in the assay on MALME-3M melanoma. Further, the growth with MDA-MB-231 breast is 29.6%; in the assay on RXF 393 renal, -2.91% (active); in the assay with SF-268 CNS, 48.2%; with SF-295 CNS, 9.85% (active); with SF-539 CNS it was -3.06% (active); in the assay with UACC-257 melanoma it was 51.5%. For the same molecule, in the assay with M14 melanoma, the growth is -1.41% (active).
Consider `NS(=O)(=O)c1ccc(C2C3=C(CCCC3=O)OC3=C2C(=O)c2ccccc2C3=O)cc1` (stereo not drawn), for which the growth is -31.3% (active) with NCI-H23 lung; -56.7% (active) in the assay with NCI-H226 lung; -89.8% (active) with HOP-62 NSCLC; -71.4% (active) in the assay on NCI-H460 lung; -31.7% (active) with HOP-92 NSCLC; -73.7% (active) in the assay with NCI-H522 lung. Moreover, the growth in the assay with A549/ATCC NSCLC was -34.9% (active); with 786-0 renal, -90.7% (active); with COLO 205 colon, -80.3% (active); with DU-145 prostate, -99.1% (active); in the assay on K-562 leukemia, -43.3% (active); with MALME-3M melanoma, -97.4% (active). The growth is 5% (active) in the assay with MDA-MB-231 breast; -90% (active) in the assay on RXF 393 renal; -42.6% (active) in the assay with SF-268 CNS; -80.3% (active) in the assay with SF-295 CNS; -88.5% (active) in the assay on SF-539 CNS; -90.3% (active) in the assay with UACC-257 melanoma. Moreover, in the assay with M14 melanoma, the growth was -95% (active).
Turning to `CSc1nc(-c2ccc(F)cc2)c(C#N)c(N2CCOCC2)n1`, the growth in the assay on NCI-H23 lung was 101%; with NCI-H226 lung it was 80%; in the assay on HOP-62 NSCLC, 97.3%; in the assay on NCI-H460 lung it was 102%; with HOP-92 NSCLC, 73.9%; in the assay with NCI-H522 lung, 90.1%. Further, the growth is 88.6% with A549/ATCC NSCLC; 93.7% in the assay on 786-0 renal; 106% with COLO 205 colon; 101% in the assay with DU-145 prostate; 92.9% in the assay with K-562 leukemia; 116% with MALME-3M melanoma. Also, the growth is 92.5% in the assay with MDA-MB-231 breast; 91.3% in the assay with RXF 393 renal; 93.5% in the assay on SF-268 CNS; 92.2% in the assay with SF-295 CNS; 94.9% with SF-539 CNS; 91.9% with UACC-257 melanoma. Besides, the growth in the assay on M14 melanoma is 107%.

For the origin of these results see PubChem BioAssay (NCI).
